Measurements: PubChem BioAssay AID1159580 (chemical genetic matrix, 2015)
Out of some 5,500 compounds screened, about 2,000 (36%) were called active. Roughly 18% stayed inconclusive and do not appear here. This is one part of the list. A number with no mark means an inactive call. Cut-off read from the data, not from the text of the source: active = normalized growth mostly below about 0.91 (no sharp cut-off); inconclusive = no clear call, values can overlap the other calls; inactive = mostly above about 0.92.

Assay: chemical genetic growth profiling, strain panel (AID 1159580);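 note: tested at 20 µM; growth read once vehicle control cultures reached saturation at 30 °C; 1 = growth at the plate median or of vehicle wells; lower values mean less growth of the strain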
Details: S. cerevisiae deletion strains, growth OD

Question: For `COc1cccc(C(=O)C(C#N)=C(SC)SC)c1`, which normalized growth (locus YAR019C, strain CDC15, active compounds read low) is on record?
Answer: 0.875 (active)

Question: What about the normalized growth (locus YBL105C, strain PKC1, active compounds read low) of the same molecule?
Answer: 0.88 (active)

Question: What about the normalized growth (locus YBR135W, strain CKS1, active compounds read low) of the same molecule?
Answer: 0.87 (active)

Question: What about the normalized growth (locus YBR136W, strain MEC1, active compounds read low) of the same molecule?
Answer: 0.879 (active)

Question: And the normalized growth (locus YBR160W, strain CDC28, active compounds read low)?
Answer: 0.878 (active)

Question: And the normalized growth (locus YDL017W, strain CDC7, active compounds read low)?
Answer: 0.881 (active)

Question: And the normalized growth (locus YDL028C, strain MPS1, active compounds read low)?
Answer: 0.884 (active)

Question: What about the normalized growth (locus YDL101C, strain DUN1, active compounds read low) of the same molecule?
Answer: 0.901 (active)

Question: What about the normalized growth (locus YDL108W, strain KIN28, active compounds read low) of the same molecule?
Answer: 0.894 (active)

Question: And the normalized growth (locus YDL132W, strain cdc53, active compounds read low)?
Answer: 0.874 (active)

Question: And the normalized growth (locus YDL214C, strain PRR2, active compounds read low)?
Answer: 0.429 (active)

Question: And the normalized growth (locus YDR052C, strain DBF4, active compounds read low)?
Answer: 0.879 (active)

Question: And the normalized growth (locus YDR054C, strain cdc34, active compounds read low)?
Answer: 0.855 (active)

Question: And the normalized growth (locus YDR226W, strain ADK1, active compounds read low)?
Answer: 0.87 (active)

Question: And the normalized growth (locus YDR477W, strain SNF1, active compounds read low)?
Answer: 0.393 (active)

Question: And the normalized growth (locus YER123W, strain YCK3, active compounds read low)?
Answer: 0.256 (active)

Question: And the normalized growth (locus YER133W, strain GLC7, active compounds read low)?
Answer: 0.295 (active)

Question: What about the normalized growth (locus YFL009W, strain cdc4, active compounds read low) of the same molecule?
Answer: 0.869 (active)

Question: And the normalized growth (locus YFL029C, strain CAK1, active compounds read low)?
Answer: 0.872 (active)

Question: What about the normalized growth (locus YFR003C, strain YPI1, active compounds read low) of the same molecule?
Answer: 0.88 (active)

Question: What about the normalized growth (locus YFR019W, strain FAB1, active compounds read low) of the same molecule?
Answer: 0.287 (active)

Question: What about the normalized growth (locus YFR028C, strain CDC14, active compounds read low) of the same molecule?
Answer: 0.868 (active)

Question: What about the normalized growth (locus YGR040W, strain KSS1, active compounds read low) of the same molecule?
Answer: 0.331 (active)

Question: And the normalized growth (locus YGR052W, strain FMP48, active compounds read low)?
Answer: 0.294 (active)

Question: And the normalized growth (locus YGR092W, strain DBF2, active compounds read low)?
Answer: 0.206 (active)

Question: What about the normalized growth (locus YHR030C, strain SLT2, active compounds read low) of the same molecule?
Answer: 0.192 (active)

Question: And the normalized growth (locus YHR079C, strain IRE1, active compounds read low)?
Answer: 0.307 (active)

Question: And the normalized growth (locus YHR082C, strain KSP1, active compounds read low)?
Answer: 0.298 (active)

Question: And the normalized growth (locus YHR205W, strain SCH9, active compounds read low)?
Answer: 0.321 (active)

Question: What about the normalized growth (locus YIL147C, strain SLN1, active compounds read low) of the same molecule?
Answer: 0.885 (active)

Question: And the normalized growth (locus YJL095W, strain BCK1, active compounds read low)?
Answer: 0.264 (active)

Question: And the normalized growth (locus YJL128C, strain PBS2, active compounds read low)?
Answer: 0.89

Question: What about the normalized growth (locus YJL157C, strain FAR1, active compounds read low) of the same molecule?
Answer: 0.37 (active)

Question: What about the normalized growth (locus YJR016C, strain ILV3, active compounds read low) of the same molecule?
Answer: 0.874 (active)

Question: And the normalized growth (locus YJR066W, strain TOR1 (second series), active compounds read low)?
Answer: 0.275 (active)

Question: And the normalized growth (locus YJR066W, strain TOR1, active compounds read low)?
Answer: 0.268 (active)

Question: What about the normalized growth (locus YKL048C, strain ELM1, active compounds read low) of the same molecule?
Answer: 0.45 (active)

Question: And the normalized growth (locus YKL067W, strain YNK1, active compounds read low)?
Answer: 0.508 (active)

Question: And the normalized growth (locus YKL101W, strain HSL1, active compounds read low)?
Answer: 0.434 (active)

Question: What about the normalized growth (locus YKL193C, strain SDS22, active compounds read low) of the same molecule?
Answer: 0.886 (active)

Question: And the normalized growth (locus YKL203C, strain TOR2, active compounds read low)?
Answer: 0.291 (active)

Question: What about the normalized growth (locus YLR113W, strain HOG1, active compounds read low) of the same molecule?
Answer: 0.324 (active)

Question: What about the normalized growth (locus YLR133W, strain CKI1, active compounds read low) of the same molecule?
Answer: 0.44 (active)

Question: What about the normalized growth (locus YLR403W, strain SFP1, active compounds read low) of the same molecule?
Answer: 0.265 (active)

Question: And the normalized growth (locus YML070W, strain DAK1, active compounds read low)?
Answer: 0.346 (active)

Question: What about the normalized growth (locus YMR001C, strain CDC5, active compounds read low) of the same molecule?
Answer: 0.876 (active)

Question: What about the normalized growth (locus YMR205C, strain PFK2 (second series), active compounds read low) of the same molecule?
Answer: 0.526 (active)

Question: What about the normalized growth (locus YMR277W, strain FCP1, active compounds read low) of the same molecule?
Answer: 0.881 (active)

Question: And the normalized growth (locus YNL006W, strain LST8, active compounds read low)?
Answer: 0.887 (active)

Question: And the normalized growth (locus YNL020C, strain ARK1, active compounds read low)?
Answer: 0.432 (active)

Question: What about the normalized growth (locus YNL161W, strain CBK1, active compounds read low) of the same molecule?
Answer: 0.871 (active)

Question: And the normalized growth (locus YNL183C, strain NPR1, active compounds read low)?
Answer: 0.298 (active)

Question: What about the normalized growth (locus YNL207W, strain RIO2, active compounds read low) of the same molecule?
Answer: 0.88 (active)

Question: What about the normalized growth (locus YNL222W, strain SSU72, active compounds read low) of the same molecule?
Answer: 0.891 (active)

Question: What about the normalized growth (locus YNL307C, strain MCK1 (second series), active compounds read low) of the same molecule?
Answer: 0.293 (active)

Question: And the normalized growth (locus YOL078W, strain AVO1, active compounds read low)?
Answer: 0.868 (active)

Question: And the normalized growth (locus YOL136C, strain PFK27, active compounds read low)?
Answer: 0.301 (active)

Question: And the normalized growth (locus YOR061W, strain CKA2, active compounds read low)?
Answer: 0.423 (active)

Question: And the normalized growth (locus YOR119C, strain RIO1, active compounds read low)?
Answer: 0.317 (active)

Question: What about the normalized growth (locus YOR231W, strain MKK1, active compounds read low) of the same molecule?
Answer: 0.366 (active)

Question: What about the normalized growth (locus YOR329C, strain SCD5, active compounds read low) of the same molecule?
Answer: 0.872 (active)

Question: And the normalized growth (locus YPL031C, strain PHO85, active compounds read low)?
Answer: 0.309 (active)

Question: And the normalized growth (locus YPL153C, strain RAD53, active compounds read low)?
Answer: 0.387 (active)

Question: What about the normalized growth (locus YPL204W, strain HRR25, active compounds read low) of the same molecule?
Answer: 0.294 (active)

Question: What about the normalized growth (locus YPL209C, strain IPL1, active compounds read low) of the same molecule?
Answer: 0.877 (active)

Question: And the normalized growth (locus YPL256C, strain CLN2, active compounds read low)?
Answer: 0.292 (active)

Question: And the normalized growth (locus YPR025C, strain CCL1, active compounds read low)?
Answer: 0.875 (active)

Question: And the normalized growth (locus YPR106W, strain ISR1, active compounds read low)?
Answer: 0.893

Question: And the normalized growth (locus YPR111W, strain DBF20, active compounds read low)?
Answer: 0.902

Question: What about the normalized growth (strain NNK1, active compounds read low) of the same molecule?
Answer: 0.89

Question: And the normalized growth (strain TSCII, active compounds read low)?
Answer: 0.867 (active)
